About 83,000 compounds went through this panel and 20% of them were active in at least one assay; those are over-represented in the sample as a whole.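 Treatment: one concentration, 48 hours, 96-well format. Scoring: percent growth, with anything below 10 considered active.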 Activity calls are given as the source filed them.
How the values were obtained:
Experiment in all cases: NCI-60 one-dose screen, 48 h (100 = growth as untreated, 0 = no growth, -100 = all killed)
Conditions in all cases: 10 µM unless noted
NCI-H23 lung = test system: NCI-H23 lung
NCI-H226 lung = test system: NCI-H226 lung
NCI-H322M lung = test system: NCI-H322M lung
HOP-62 NSCLC = test system: HOP-62 NSCLC
NCI-H460 lung = test system: NCI-H460 lung
HOP-92 NSCLC = test system: HOP-92 NSCLC
NCI-H522 lung = test system: NCI-H522 lung
A549/ATCC NSCLC = test system: A549/ATCC NSCLC
786-0 renal = test system: 786-0 renal
COLO 205 colon = test system: COLO 205 colon
DU-145 prostate = test system: DU-145 prostate
K-562 leukemia = test system: K-562 leukemia
MALME-3M melanoma = test system: MALME-3M melanoma
MDA-MB-231 breast = test system: MDA-MB-231 breast
RXF 393 renal = test system: RXF 393 renal
SF-268 CNS = test system: SF-268 CNS
SF-295 CNS = test system: SF-295 CNS
SF-539 CNS = test system: SF-539 CNS
UACC-257 melanoma = test system: UACC-257 melanoma
M14 melanoma = test system: M14 melanoma

Measured: growth

CS(=O)(=O)Nc1cc(-c2ccc3ncnc(Nc4ccc(F)c(Cl)c4)c3c2)cnc1Cl
active: NCI-H322M lung 3.88% | HOP-92 NSCLC -23.6% | A549/ATCC NSCLC 1.72% | 786-0 renal 7.37% | COLO 205 colon -57.2% | MALME-3M melanoma -15.5% | MDA-MB-231 breast 5.12% | RXF 393 renal -34.2% | SF-295 CNS -17.5% | SF-539 CNS 6.35% | UACC-257 melanoma 4.62% | M14 melanoma 5.92%
inactive: NCI-H23 lung 16.9% | NCI-H226 lung 17.6% | HOP-62 NSCLC 15.1% | NCI-H460 lung 10.6% | NCI-H522 lung 14% | DU-145 prostate 16.3% | K-562 leukemia 18.7% | SF-268 CNS 12.3%

Cc1cnc(C(=O)NNc2nc3sc4c(c3c(=O)[nH]2)C(C)CCC4)cn1 (stereo not given)
inactive: NCI-H23 lung 22.9% | NCI-H322M lung 25.3% | HOP-92 NSCLC 43.6% | NCI-H522 lung 26.1% | A549/ATCC NSCLC 12.3% | 786-0 renal 11.2% | COLO 205 colon 11.2% | DU-145 prostate 22.6% | K-562 leukemia 14% | MALME-3M melanoma 15.9% | MDA-MB-231 breast 42.8% | SF-268 CNS 16.7% | SF-295 CNS 23.4% | SF-539 CNS 10.1%
active: NCI-H226 lung -8.7% | HOP-62 NSCLC 8.82% | NCI-H460 lung 5.04% | RXF 393 renal 6.15% | UACC-257 melanoma 1.78% | M14 melanoma 0.29%

O=C(Cc1ccc(F)cc1)c1ccccc1
inactive: NCI-H23 lung 103% | NCI-H226 lung 110% | NCI-H322M lung 99% | HOP-62 NSCLC 109% | NCI-H460 lung 108% | HOP-92 NSCLC 89.7% | NCI-H522 lung 101% | A549/ATCC NSCLC 102% | 786-0 renal 97.6% | COLO 205 colon 134% | DU-145 prostate 127% | K-562 leukemia 100% | MALME-3M melanoma 107% | MDA-MB-231 breast 111% | RXF 393 renal 118% | SF-268 CNS 113% | SF-295 CNS 117% | SF-539 CNS 113% | UACC-257 melanoma 114% | M14 melanoma 105%

CC(=O)c1c(C)nc2ccccc2c1/C=C/c1cccc(C)c1
inactive: NCI-H23 lung 61.6% | NCI-H226 lung 75.2% | NCI-H322M lung 96.9% | HOP-62 NSCLC 60.9% | NCI-H460 lung 33.8% | HOP-92 NSCLC 60.2% | NCI-H522 lung 41.5% | A549/ATCC NSCLC 43.6% | 786-0 renal 79.7% | COLO 205 colon 58.5% | DU-145 prostate 88.2% | K-562 leukemia 16.1% | MALME-3M melanoma 82.9% | MDA-MB-231 breast 63.5% | RXF 393 renal 73.1% | SF-268 CNS 81.9% | SF-295 CNS 58% | SF-539 CNS 61.7% | UACC-257 melanoma 73.5% | M14 melanoma 46.3%

O=C(/C=C/c1ccc([N+](=O)[O-])cc1)c1ccccc1
inactive: NCI-H23 lung 93.2% | NCI-H226 lung 85% | NCI-H322M lung 102% | HOP-62 NSCLC 83% | NCI-H460 lung 105% | HOP-92 NSCLC 75.9% | NCI-H522 lung 70.4% | A549/ATCC NSCLC 83.3% | 786-0 renal 89.1% | COLO 205 colon 87.2% | DU-145 prostate 97.3% | K-562 leukemia 44.1% | MALME-3M melanoma 107% | MDA-MB-231 breast 102% | RXF 393 renal 91.1% | SF-268 CNS 92% | SF-295 CNS 93.4% | SF-539 CNS 92.3% | UACC-257 melanoma 89.1% | M14 melanoma 92.2%

Nc1n[nH]c2cccc(C#Cc3cccc(C(=O)Nc4ccc(CN5CCOCC5)c(C(F)(F)F)c4)c3)c12
active: 786-0 renal 8.57% | K-562 leukemia 4.19% | MALME-3M melanoma -3.92% | RXF 393 renal -4.45% | SF-295 CNS 2.26% | SF-539 CNS -54.5% | M14 melanoma 5.11%
inactive: NCI-H23 lung 33.6% | NCI-H226 lung 36.5% | NCI-H322M lung 72.2% | HOP-62 NSCLC 52.1% | NCI-H460 lung 44.5% | HOP-92 NSCLC 35.5% | NCI-H522 lung 41.9% | A549/ATCC NSCLC 43.4% | COLO 205 colon 13.1% | DU-145 prostate 69.5% | MDA-MB-231 breast 28.8% | SF-268 CNS 55% | UACC-257 melanoma 40.1%

Cc1c(C(=O)OCCCCOC(=O)c2c(C)n(C)c3scc[n+]23)[n+]2ccsc2n1C
inactive: NCI-H23 lung 101% | NCI-H226 lung 91.1% | NCI-H322M lung 112% | HOP-62 NSCLC 109% | NCI-H460 lung 108% | HOP-92 NSCLC 88.9% | NCI-H522 lung 99.6% | A549/ATCC NSCLC 90.2% | 786-0 renal 112% | COLO 205 colon 119% | DU-145 prostate 107% | K-562 leukemia 92% | MALME-3M melanoma 105% | MDA-MB-231 breast 97.9% | RXF 393 renal 103% | SF-268 CNS 108% | SF-295 CNS 93.2% | SF-539 CNS 105% | UACC-257 melanoma 96.5% | M14 melanoma 110%

C=C1CCC2C3(C)COC(c4ccc(NC(C)=O)cc4)OC3CCC2(C)C1C/C=C1/C(=O)OCC1O (stereo not given)
inactive: NCI-H23 lung 36.4% | NCI-H226 lung 64.5% | NCI-H322M lung 89% | HOP-62 NSCLC 85.5% | NCI-H460 lung 66.2% | HOP-92 NSCLC 72.6% | NCI-H522 lung 29.5% | A549/ATCC NSCLC 35.9% | 786-0 renal 57.1% | COLO 205 colon 82.6% | DU-145 prostate 108% | K-562 leukemia 18.7% | MALME-3M melanoma 66.6% | MDA-MB-231 breast 87.3% | RXF 393 renal 62.6% | SF-268 CNS 94% | SF-295 CNS 25.1% | SF-539 CNS 69.6% | UACC-257 melanoma 30.5% | M14 melanoma 76.3%

N#CC1=C(N)Oc2c(sc3c(Br)cccc23)C1c1ccccn1 (stereo not given)
active: NCI-H522 lung -14.1% | COLO 205 colon 6.4% | SF-539 CNS 6.33%
inactive: NCI-H23 lung 53.3% | NCI-H226 lung 41.2% | NCI-H322M lung 51.1% | HOP-62 NSCLC 30.9% | NCI-H460 lung 20.4% | HOP-92 NSCLC 35.3% | A549/ATCC NSCLC 40.1% | 786-0 renal 27.2% | DU-145 prostate 51.2% | K-562 leukemia 15.2% | MALME-3M melanoma 45.4% | MDA-MB-231 breast 59.8% | RXF 393 renal 13.5% | SF-268 CNS 41.5% | SF-295 CNS 18% | UACC-257 melanoma 51.1% | M14 melanoma 28.1%

O=C1C=C(Nc2ccccc2)c2ncccc2C1=O
active: NCI-H23 lung -43.1% | NCI-H226 lung -46.6% | NCI-H322M lung -97.5% | HOP-62 NSCLC -90.4% | NCI-H460 lung -69.4% | HOP-92 NSCLC -79.9% | NCI-H522 lung -75.3% | A549/ATCC NSCLC -49% | 786-0 renal -91.9% | COLO 205 colon -76.6% | DU-145 prostate -95.4% | K-562 leukemia -48% | MALME-3M melanoma -91.3% | MDA-MB-231 breast -18% | RXF 393 renal -96.4% | SF-268 CNS -61.9% | SF-295 CNS -97.5% | SF-539 CNS -87.3% | UACC-257 melanoma -97.7% | M14 melanoma -86.3%

COC(=O)/C=C1/SC(=Nc2ccc([N+](=O)[O-])cc2)N(CCc2c[nH]c3ccccc23)C1=O
inactive: NCI-H23 lung 72.7% | NCI-H226 lung 98.7% | NCI-H322M lung 98.4% | HOP-62 NSCLC 96.7% | NCI-H460 lung 92.2% | HOP-92 NSCLC 73.2% | NCI-H522 lung 53.6% | A549/ATCC NSCLC 90.8% | 786-0 renal 68% | COLO 205 colon 84.6% | DU-145 prostate 66.8% | K-562 leukemia 25.8% | MALME-3M melanoma 86.5% | MDA-MB-231 breast 72.1% | RXF 393 renal 70.4% | SF-268 CNS 75.7% | SF-295 CNS 84.2% | SF-539 CNS 79.6% | UACC-257 melanoma 71.6% | M14 melanoma 52%

N=C(N)SCc1c2ccccc2c(CSC(=N)N)c2ccccc12
inactive: NCI-H23 lung 54.4% | NCI-H226 lung 71.2% | NCI-H322M lung 103% | HOP-62 NSCLC 55.5% | NCI-H460 lung 34.4% | HOP-92 NSCLC 32.2% | NCI-H522 lung 31.2% | A549/ATCC NSCLC 65.9% | 786-0 renal 47.7% | COLO 205 colon 66.1% | DU-145 prostate 63.9% | K-562 leukemia 35.3% | MALME-3M melanoma 71.3% | MDA-MB-231 breast 103% | RXF 393 renal 99.7% | SF-268 CNS 55.5% | SF-295 CNS 66.7% | SF-539 CNS 84% | UACC-257 melanoma 119% | M14 melanoma 68.4%

CC(C)=CCc1cc(O)c(O)c2oc3cc(O)cc(O)c3c(=O)c12
inactive: NCI-H23 lung 51.1% | NCI-H226 lung 96.9% | NCI-H322M lung 75.1% | HOP-62 NSCLC 45.9% | NCI-H460 lung 25.1% | HOP-92 NSCLC 86.9% | NCI-H522 lung 58.4% | A549/ATCC NSCLC 43.3% | 786-0 renal 64.8% | COLO 205 colon 91.7% | DU-145 prostate 55.8% | K-562 leukemia 67% | MALME-3M melanoma 91.3% | MDA-MB-231 breast 55.5% | RXF 393 renal 84.6% | SF-268 CNS 49.7% | SF-295 CNS 77.9% | SF-539 CNS 64.8% | UACC-257 melanoma 98.2% | M14 melanoma 63.9%

COCCn1cc(-c2nc(-c3cn(CCOC)c4ncccc34)cs2)c2ccccc21
inactive: NCI-H23 lung 56.2% | NCI-H226 lung 87.3% | NCI-H322M lung 59.2% | HOP-62 NSCLC 67.8% | NCI-H460 lung 56.6% | HOP-92 NSCLC 66.4% | NCI-H522 lung 53.4% | A549/ATCC NSCLC 70.8% | 786-0 renal 82.9% | COLO 205 colon 18.8% | DU-145 prostate 97.1% | K-562 leukemia 119% | MALME-3M melanoma 88.6% | MDA-MB-231 breast 49% | RXF 393 renal 76.1% | SF-268 CNS 83.3% | SF-295 CNS 91.4% | SF-539 CNS 79.4% | UACC-257 melanoma 88% | M14 melanoma 99.9%
